Laboratory results taken from the supplement of paper PMC3334620.
In all, about 33,000 sequences were measured (“E-score (-0.5 to 0.5)”: median about -0.036, highest 2% from about 0.37 on). Shown is part of a subset that was picked to be rich in the highest values.

molecular target: T1, Yer064c (UniProt P40041); assay: PBM E-score (8-mer binding enrichment) (E-score (-0.5 to 0.5)); higher = stronger / more preferred TF binding; details: protein concentration: 200 nM; construct: GST-full length
T1 sequence: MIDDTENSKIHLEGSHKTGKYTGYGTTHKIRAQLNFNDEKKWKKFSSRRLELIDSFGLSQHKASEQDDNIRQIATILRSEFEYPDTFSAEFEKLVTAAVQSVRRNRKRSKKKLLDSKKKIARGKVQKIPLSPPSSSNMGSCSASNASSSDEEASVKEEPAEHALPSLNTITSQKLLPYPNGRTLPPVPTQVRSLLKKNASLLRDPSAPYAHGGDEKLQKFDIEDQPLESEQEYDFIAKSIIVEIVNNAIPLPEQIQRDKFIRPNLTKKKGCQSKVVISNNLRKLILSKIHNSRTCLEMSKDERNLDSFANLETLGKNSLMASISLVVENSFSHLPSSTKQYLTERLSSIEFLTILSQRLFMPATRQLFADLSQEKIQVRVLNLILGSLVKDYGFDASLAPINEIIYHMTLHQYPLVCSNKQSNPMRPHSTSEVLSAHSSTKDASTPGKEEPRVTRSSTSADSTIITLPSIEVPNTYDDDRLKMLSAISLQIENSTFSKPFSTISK
Procedure: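 Universal 'all 10-mer' protein binding microarrays (Agilent AMADID 015681) probed with GST-tagged S. cerevisiae TFs (full-length or DBD) made by in vitro transcription/translation (PURExpress), about 100-200 nM. Bound TF was detected with fluorescent anti-GST. Each ungapped 8-mer (which stands for itself and its reverse complement) is scored by the PBM enrichment score (E-score), a modified Wilcoxon-Mann-Whitney statistic from -0.5 to +0.5, computed with the Universal PBM Analysis Suite. Scale: above 0.35 generally sequence-specific binding.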

| Sequence | PBM E-score |
| --- | --- |
| AAAGACTC | 0.409 |
| GATAATCC | -0.0741 |
| CACTATAC | -0.184 |
| AAGTCGCC | 0.222 |
| AGTCTTGG | 0.315 |
| CACTCAAA | 0.107 |
| AGTCGCCC | 0.403 |
| GCGGCTAC | -0.0969 |
| ATGAGTGG | 0.193 |
| GAATGCTA | -0.277 |
| GGAGTCAC | 0.485 |
| AGTCATAC | 0.486 |
| CACTAAAC | 0.108 |
| GGCACCCC | -0.215 |
| CACTCTGC | -0.0532 |
| ACCTTGGA | -0.0702 |
| ACCCTCAC | -0.132 |
| CACAGTCC | 0.132 |
| ACCAGCGG | -0.133 |
| ATGACTCG | 0.491 |
| CATGACAA | -0.00212 |
| AAGAGTCA | 0.489 |
| ACTGAGTG | 0.161 |
| AGCAGTCC | -0.0176 |
| CATGAATC | 0.423 |
| ACCCATAT | 0.216 |

| Sequence | PBM E-score |
| --- | --- |
| GGTAATCA | 0.433 |
| AAGACTGC | 0.137 |
| ATATCGGC | -0.169 |
| AACTCGAC | 0.0909 |
| AAAGTGCC | -0.0752 |
| AACTAAGC | 0.0808 |
| GCGTCAGC | -0.304 |
| ATCGTCAC | -0.00908 |
| CATGACTA | 0.491 |
| ATCAGGAA | 0.00077 |
| AAATGAGT | 0.427 |
| TACGCATA | -0.0887 |
| GCGGAACA | 0.0307 |
| CATTAGGA | 0.0671 |
| CACGAGTG | -0.125 |
| CTCAGATA | 0.268 |
| TCTCACCA | -0.117 |
| AGTCACAC | 0.477 |
| AATCAGTA | 0.234 |
| AAAGAGTT | 0.219 |
| CGGACTAA | 0.342 |
| CGGTCAAG | -0.055 |
| ATGACCGC | -0.075 |
| CATTTGGA | 0.0626 |
| AAATCATA | 0.387 |
| AGACTACA | 0.344 |

| Sequence | PBM E-score |
| --- | --- |
| ACACATTG | 0.0326 |
| ACAGTCAG | 0.378 |
| CTCTGGTC | -0.00298 |
| ATTACTCG | 0.202 |
| CCAATCAC | 0.182 |
| GACTCCCA | 0.381 |
| CCAACACC | -0.158 |
| CATATTGG | -0.027 |
| AAGAGTGG | -0.242 |
| ATACTCAA | 0.239 |
| AGATAGTA | 0.177 |
| CGTGATAA | 0.0558 |
| CTTGTGAC | 0.222 |
| AAAGACTG | 0.157 |
| CAACGTAC | -0.0947 |
| AGCCATTC | 0.0873 |
| AACCGCAG | -0.0549 |
| CATGAGCC | 0.247 |
| CACTCACG | 0.112 |
| GAAGAGTA | 0.0801 |
| TTAATCAA | 0.371 |
| ACCTGCGG | -0.208 |
| CGACTAAC | 0.43 |
| AACCGTGT | 0.0249 |
| CAACCTGC | -0.127 |
| AGGACTCG | 0.306 |

| Sequence | PBM E-score |
| --- | --- |
| AGTCACAA | 0.46 |
| TATTTGCA | 0.0422 |
| GACTAAGA | 0.444 |
| GACTAAGC | 0.42 |
| AGTAATCC | 0.0831 |
| AGGAGTCA | 0.486 |
| CCATCGGA | -0.00521 |
| GAGAATTA | -0.167 |
| ACCTCCCT | -0.107 |
| TAGTCAAA | 0.417 |
| CGATCATA | 0.0235 |
| AATAATCC | 0.0648 |
| CCTCATAG | -0.00122 |
| AACGACTT | 0.177 |
| AACCCCAG | -0.047 |
| CTGCCTAC | -0.0918 |
| CTGATTCC | 0.301 |
| AGAGTCCC | 0.0408 |
| GCTTGTAC | -0.18 |
| GGACTAAA | 0.331 |
| AATCACTC | 0.385 |
| AAATTTCC | -0.0423 |
| ATTCGAAG | 0.15 |
| GTAGTCAC | 0.479 |
| CTGACTTC | 0.392 |
| ATGGGGCG | -0.111 |

| Sequence | PBM E-score |
| --- | --- |
| GGGCGGCA | -0.406 |
| CCGTAGGC | -0.119 |
| CTAATCGC | 0.128 |
| ATTTTGCG | 0.00719 |
| CCGGATTA | -0.0124 |
| AGGGAAGA | -0.0141 |
| AGTCGTAA | 0.378 |
| AGGGGGGA | -0.362 |
| CTGGCCGC | -0.163 |
| CAAGTCAC | 0.36 |
| CAGTCCTA | 0.183 |
| ATGATTAC | 0.472 |
| ATCAACTA | 0.23 |
| ACGAACGT | -0.129 |
| ACTCATCA | 0.412 |
| TCGTCACA | -0.0543 |
| GTCAGTGA | 0.31 |
| AGCGCTGG | 0.0943 |
| AGAACACA | 0.0627 |
| AATCAAGT | 0.268 |
| CATAGTAA | 0.212 |
| AATGACCA | 0.0838 |
| GTTACTAA | 0.184 |
| CGTCAGGA | -0.0376 |
| AGCGAGGC | -0.282 |
| CAGTCACA | 0.42 |

| Sequence | PBM E-score |
| --- | --- |
| CTTAGTAA | 0.161 |
| CAGACCGC | -0.0824 |
| GACTCCTA | 0.443 |
| ATGGATGG | -0.0396 |
| TAGAATCA | 0.362 |
| AGTTAGTC | 0.447 |
| AAGGGATG | -0.176 |
| ATTGGCTA | 0.0683 |
| CACAGTCA | 0.411 |
| ATGCCGTA | -0.0237 |
| ACCAGTCC | -0.0297 |
| ACATAGTA | 0.0874 |
| ATGCTAGA | -0.0387 |
| AGTCACAG | 0.467 |
| ACCCAACA | -0.144 |
| CACTCCTC | -0.206 |
| ACTTTCTG | 0.208 |
| TGCATTAA | 0.0992 |
| CAGTCACC | 0.423 |
| ATCGCTGA | 0.0828 |
| AAAGTCAC | 0.411 |
| TGTCCTAA | -0.0793 |
| CATCGGCC | -0.0369 |
| AACAACCA | 0.13 |
| GACTCAAC | 0.472 |
| GACGGCCC | -0.375 |

| Sequence | PBM E-score |
| --- | --- |
| AACTATGA | 0.237 |
| GGAAGTCA | 0.426 |
| AAGCGACC | -0.161 |
| CTCTCGAC | -0.0566 |
| ACTCACTA | 0.346 |
| GGAAGCCC | -0.374 |
| AAGTCACA | 0.414 |
| AAGTGATC | 0.103 |
| ATTGATCC | 0.0238 |
| GCGAGTCA | 0.485 |
| AAACGGGG | -0.128 |
| CTCCCCGA | -0.0625 |
| GGTCAGTA | -0.0314 |
| AGCGCCGA | -0.00218 |
| TCAAAAAA | 0.16 |
| CCCCCCAA | -0.315 |
| AGATGACA | 0.116 |
| TTGTCAAA | 0.0143 |
| GTCGTCAC | 0.142 |
| CTGAGCCA | 0.31 |
| ACTACTAA | 0.25 |
